The nature of assay [1]: antimalarial activity against Dd2 strain (AID 2302;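 active = growth inhibition above 50% at the single 2 µM test dose, taken to imply half-maximal potency below 2 µM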;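 also: 0% = DMSO untreated growth and 100% = chloroquine plus artemisinin killed control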). To be noted: P. falciparum Dd2 in RBCs, LDH growth readout, 72 h; at 2 µM; hits give high values.
Assay [2] in a line: HepG2 cytotoxicity, primary screen, cytotoxicity control for P. falciparum antimalarial project, cell-based, ATP luminescence (AID 2303;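 active = inhibition above 50%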;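 also: 0% = DMSO wells and 100% = digitonin-killed cells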). Particulars: HepG2 viability, 24-48 h, at 10 µM, hits give high values.
The target in assay [3] is L-lactate dehydrogenase (Plasmodium falciparum (isolate CDC / Honduras)) (UniProt Q27743). The experiment in a line: PfLDH activity inhibition – cell lysate, 3D7 strain, counter-screen for P. falciparum growth inhibition project (AID 2304).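 Also: 0% = vehicle and 100% = reference inhibitor.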 Particulars: P. falciparum 3D7 crude extract, LDH APAD/NBT absorbance; at 2 µM; hits give high values. On the technique in general: The purpose of a counterscreen is to sort out artefacts and off-target activity.
Sequence of L-lactate dehydrogenase (Plasmodium falciparum (isolate CDC / Honduras)) (Q27743 whole entry, looked up): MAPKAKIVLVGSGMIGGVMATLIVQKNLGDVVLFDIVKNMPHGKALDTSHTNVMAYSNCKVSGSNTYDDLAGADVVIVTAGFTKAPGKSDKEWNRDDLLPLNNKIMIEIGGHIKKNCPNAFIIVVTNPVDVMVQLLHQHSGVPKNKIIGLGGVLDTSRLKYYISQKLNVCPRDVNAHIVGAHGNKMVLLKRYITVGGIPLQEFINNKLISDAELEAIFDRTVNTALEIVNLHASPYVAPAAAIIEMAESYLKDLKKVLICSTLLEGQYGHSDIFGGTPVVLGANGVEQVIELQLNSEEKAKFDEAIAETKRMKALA

The nature of assay [4]: inhibition of 3D7 malaria parasite growth – strain 3D7 (AID 2306).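 Also: 0% = DMSO wells and 100% = chloroquine plus artemisinin control wells.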 To be noted: P. falciparum 3D7 erythrocytic growth, LDH absorbance, 72 h; at 2 µM; hits give high values.
For assay [5], the target named is Calcium-dependent protein kinase 1 (Plasmodium falciparum (isolate 3D7)) (UniProt P62344). The experiment in a line: PfCDPK1 kinase inhibitors, biochemical, TCAMS library (AID 1159585; cut-off not given, nearly all actives have IC50 up to about 0.98 µM;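 also: inhibitors leave more ATP so luminescence rises with inhibition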). Particulars: recombinant PfCDPK1, Kinase-Glo ATP depletion luminescence.
Sequence of Calcium-dependent protein kinase 1 (Plasmodium falciparum (isolate 3D7)) (P62344 whole entry, looked up): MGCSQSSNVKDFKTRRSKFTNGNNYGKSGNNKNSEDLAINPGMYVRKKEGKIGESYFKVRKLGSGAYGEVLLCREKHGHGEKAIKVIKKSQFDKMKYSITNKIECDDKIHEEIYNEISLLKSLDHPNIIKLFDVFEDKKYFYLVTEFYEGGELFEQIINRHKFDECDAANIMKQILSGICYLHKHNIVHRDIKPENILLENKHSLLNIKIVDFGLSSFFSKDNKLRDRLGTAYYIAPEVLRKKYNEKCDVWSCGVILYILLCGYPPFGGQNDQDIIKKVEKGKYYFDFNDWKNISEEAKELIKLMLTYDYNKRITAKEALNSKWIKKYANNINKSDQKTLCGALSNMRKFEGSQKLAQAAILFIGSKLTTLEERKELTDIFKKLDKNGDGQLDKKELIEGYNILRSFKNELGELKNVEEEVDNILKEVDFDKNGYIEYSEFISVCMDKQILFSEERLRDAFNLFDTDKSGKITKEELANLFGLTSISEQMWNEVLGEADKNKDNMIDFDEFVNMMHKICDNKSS
The target of assay [6] is Plasmodium falciparum protein kinase 6 (PK6, PF3D7_1337100) (UniProt Q8IDW1). The experiment in a line: PfPK6 kinase inhibitors, biochemical, TCAMS library (AID 1159586). To be noted: recombinant PfPK6, Kinase-Glo ATP depletion luminescence. A general note: Kinase-Glo measures the ATP left after a reaction by luminescence.
Sequence of Plasmodium falciparum protein kinase 6 (PK6, PF3D7_1337100) (Q8IDW1 1-305): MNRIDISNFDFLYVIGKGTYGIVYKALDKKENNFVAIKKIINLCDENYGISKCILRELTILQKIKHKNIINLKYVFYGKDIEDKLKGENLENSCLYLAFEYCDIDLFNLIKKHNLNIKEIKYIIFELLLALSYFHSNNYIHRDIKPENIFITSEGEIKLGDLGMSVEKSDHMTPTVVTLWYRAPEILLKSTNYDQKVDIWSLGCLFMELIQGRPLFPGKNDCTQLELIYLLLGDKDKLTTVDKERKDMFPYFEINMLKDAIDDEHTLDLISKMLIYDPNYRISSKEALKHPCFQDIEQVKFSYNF
Assay [7] concerns the target Protein kinase 7 (PK7), Plasmodium falciparum 3D7 (PF3D7_0213400) (UniProt Q7YTF7). The assay is described as follows: inhibition of Plasmodium PK7 catalytic activity – biochemical, TCAMS antimalarial set, Kinase-Glo luminescence (AID 1159587). To be noted: recombinant PfPK7, Kinase-Glo ATP depletion luminescence.
The target of assay [8] is Calcium-dependent protein kinase 4 (Plasmodium falciparum (isolate 3D7)) (UniProt Q8IBS5). The assay is described as follows: PfCDPK4 kinase inhibitors, biochemical, TCAMS library (AID 1159588; cut-off not given, nearly all actives have IC50 up to about 0.91 µM). Particulars: recombinant PfCDPK4, Kinase-Glo ATP depletion luminescence.
Sequence of Calcium-dependent protein kinase 4 (Plasmodium falciparum (isolate 3D7)) (Q8IBS5 whole entry, looked up): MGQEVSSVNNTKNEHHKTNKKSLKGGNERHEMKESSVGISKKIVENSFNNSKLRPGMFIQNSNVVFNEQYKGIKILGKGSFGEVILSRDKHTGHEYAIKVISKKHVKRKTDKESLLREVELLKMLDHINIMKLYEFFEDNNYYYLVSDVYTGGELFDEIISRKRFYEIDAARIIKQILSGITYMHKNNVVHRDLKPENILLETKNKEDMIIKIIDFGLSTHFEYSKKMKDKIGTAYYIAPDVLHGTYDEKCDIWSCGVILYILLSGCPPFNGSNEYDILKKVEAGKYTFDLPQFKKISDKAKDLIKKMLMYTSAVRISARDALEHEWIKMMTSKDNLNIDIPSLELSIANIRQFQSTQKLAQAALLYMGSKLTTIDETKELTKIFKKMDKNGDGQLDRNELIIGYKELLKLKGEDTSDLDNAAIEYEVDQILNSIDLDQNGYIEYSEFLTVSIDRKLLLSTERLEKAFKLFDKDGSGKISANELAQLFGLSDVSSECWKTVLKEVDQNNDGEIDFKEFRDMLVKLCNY

From PubChem BioAssay come the findings set out here.

Each structure is given as a SMILES string. Unmarked numbers belong to inactive results. For some of these results: Potency and affinity values are given separately. Activity calls are given as the source filed them. Unless noted, no rule for the calls is given here.

Sequence of Protein kinase 7 (PK7), Plasmodium falciparum 3D7 (PF3D7_0213400) (Q7YTF7 1-343): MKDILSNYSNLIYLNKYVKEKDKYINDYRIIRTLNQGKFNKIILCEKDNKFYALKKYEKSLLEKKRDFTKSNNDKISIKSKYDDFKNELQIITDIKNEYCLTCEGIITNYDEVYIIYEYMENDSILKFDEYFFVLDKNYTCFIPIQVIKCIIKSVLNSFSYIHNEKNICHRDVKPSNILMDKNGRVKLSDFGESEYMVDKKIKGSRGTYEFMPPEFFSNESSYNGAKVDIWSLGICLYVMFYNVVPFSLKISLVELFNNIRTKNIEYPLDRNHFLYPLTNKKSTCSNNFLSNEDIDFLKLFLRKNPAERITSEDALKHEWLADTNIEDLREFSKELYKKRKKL

`CNCCNCc1ccc(-c2ccc(-c3nc4ccc(F)cc4[nH]3)cc2)cc1`: the growth inhibition in assay [1] was 97% (active); in assay [4], 98% (active). For the same compound, the inhibition in assay [2] is 30%; in assay [3], 4%. The outcome in assay [5], in assay [6], in assay [7] and in assay [8] was inactive.

Consider `O=c1cc(NCCC(CNCc2cc3ccccc3o2)NCc2cc(Br)cc(Br)c2)[nH]c2ccccc12` (stereo not given), for which the results for the growth inhibition in assay [1] and in assay [4] were 94% (active) and 100% (active), respectively. Besides, the inhibition in assay [2] is 6%; in assay [3], 2%. Besides, the outcome in assay [5], in assay [6], in assay [7] and in assay [8] was inactive.

Take `COc1cccc(-c2ccc(O)c(CNCCc3cccc(F)c3)c2)n1`: the growth inhibition is 67% (active) in assay [1] and 96% (active) in assay [4]. The inhibition was -14% in assay [2] and 0% in assay [3]. The outcome in assay [5], in assay [6], in assay [7] and in assay [8] was inactive.

For the compound `COCc1nc(-c2ccccc2)nc(N2CCN(C(=O)NC(C)C)CC2)c1Cc1ccccc1F`, the growth inhibition in assay [1] is 94% (active); in assay [4] it was 96% (active). Further, the inhibition in assay [2] was 35%; in assay [3], -3%. For the same compound, the result in assay [5], in assay [6], in assay [7] and in assay [8] was inactive.

Consider `CC(C)CNC(=S)N1CCCN(c2nc3ccc(Cl)cc3s2)CC1`, for which the growth inhibition in assay [1] is 11%; in assay [4], 95% (active). In addition, the inhibition was 28% in assay [2] and -3% in assay [3]. Also, the outcome in assay [5], in assay [6], in assay [7] and in assay [8] was inactive.

Regarding `OC(CNc1ccnc(Nc2ccccc2)n1)c1cccc(C(F)(F)F)c1` (stereo not given), the growth inhibition in assay [1] was 61% (active); in assay [4], 100% (active). The inhibition is 16% in assay [2] and -2% in assay [3]. The outcome in assay [5], in assay [6], in assay [7] and in assay [8] was inactive.

On to `COC(=O)C1(NC(=O)c2ccc(-n3nc(C)c(-c4ccccc4)c3N)cc2)CCCC1`, for which the growth inhibition in assay [1] is 81% (active); in assay [4], 96% (active). Also, the figures for the inhibition in assay [2] and in assay [3] were 9% and -5%, respectively. Moreover, the result in assay [5], in assay [6], in assay [7] and in assay [8] was inactive.

As to `CCC(C)NS(=O)(=O)c1ccc2nc(Nc3ccc(C)cc3)n(C3CCCCC3)c2c1` (stereo not given), the growth inhibition in assay [1] and in assay [4] was 97% (active) each time. Besides, the results for the inhibition in assay [2] and in assay [3] were -9% and -4%, respectively. Besides, the result in assay [5], in assay [6], in assay [7] and in assay [8] was inactive.

For `CC(C)N1CCC(N(Cc2ccc(-c3ccc(C(F)(F)F)cc3)cc2)C(=O)Cn2c(CCc3cccc(F)c3F)nc(=O)c3cccnc32)CC1`, the growth inhibition in assay [1] is 80% (active); in assay [4], 100% (active). The results for the inhibition in assay [2] and in assay [3] were 100% (active) and 6%, respectively. Besides, the outcome in assay [5], in assay [6], in assay [7] and in assay [8] was inactive.

Regarding `Cc1cc(NC(=O)NCCN2CCC(NS(=O)(=O)c3cccc(Br)c3)C2)c2ccccc2n1` (stereo not given), the growth inhibition in assay [1] was 58% (active); in assay [4], 99% (active). Further, the inhibition in assay [2] is 0%; in assay [3], -2%. Besides, the outcome in assay [5], in assay [6], in assay [7] and in assay [8] was inactive.

For `CN(C)c1ccc(C2c3nc[nH]c3CCN2C(=O)Nc2cccc([N+](=O)[O-])c2)cc1` (stereo not given), the growth inhibition in assay [1] is 15%; in assay [4], 98% (active). The inhibition is -5% in assay [2] and 1% in assay [3]. Also, the outcome in assay [5], in assay [6], in assay [7] and in assay [8] was inactive.

Regarding `CCN(CC)C(=NCCCCCCCCN=C(/N=C(/N)Nc1ccc(Cl)cc1)N(CC)CC)/N=C(/N)Nc1ccc(Cl)cc1`, the figures for the growth inhibition in assay [1] and in assay [4] were 94% (active) and 99% (active), respectively. In addition, the results for the inhibition in assay [2] and in assay [3] were 10% and -3%, respectively. Also, the outcome in assay [5], in assay [6], in assay [7] and in assay [8] was inactive.

Take `O=C(Nc1cccc(-c2cccc(-c3nc4ccc(F)cc4[nH]3)c2)c1)c1ccoc1`: the growth inhibition in assay [1] was 35%; in assay [4], 98% (active). In addition, the inhibition in assay [2] was 36%; in assay [3], 5%. Moreover, the result in assay [5], in assay [6], in assay [7] and in assay [8] was inactive.

For `Cc1cc(Nc2ncc3c(n2)N(C2CCC2)CC3)ccc1N1CCN(C)CC1`, the figures for the growth inhibition in assay [1] and in assay [4] were 100% (active) and 101% (active), respectively. Moreover, the inhibition is 27% in assay [2] and -2% in assay [3]. Besides, the outcome in assay [5], in assay [6], in assay [7] and in assay [8] was inactive.

Take `Cc1c(CC(=O)N(C)C2CCN(CCCCCNC(=O)/C=C/c3ccc(Cl)c(Cl)c3)CC2)sc2ccc(Cl)cc12`: the growth inhibition was 9% in assay [1] and 95% (active) in assay [4]. Moreover, the results for the inhibition in assay [2] and in assay [3] were 93% (active) and 3%, respectively. In addition, the result in assay [5], in assay [6], in assay [7] and in assay [8] was inactive.

`CC(C)Sc1nc2c(c(=O)n1Cc1ccco1)C1(CCCC1)Cc1ccccc1-2`: the growth inhibition in assay [1] is 10%; in assay [4], 98% (active). The inhibition in assay [2] was 8%; in assay [3], 4%. The result in assay [5], in assay [6], in assay [7] and in assay [8] was inactive.

Regarding `Cc1ccc(C)c(S(=O)(=O)NCC2CCN(Cc3ccc(O)cc3)CC2)c1`, the growth inhibition in assay [1] was 57% (active); in assay [4], 87% (active). Besides, the inhibition in assay [2] is 16%; in assay [3], -6%. In addition, the result in assay [5], in assay [6], in assay [7] and in assay [8] was inactive.

`CCCNCc1ccc(-c2ccc(CN(CCOC)C(=O)c3cccc(C#N)c3)cc2)nc1`: the growth inhibition in assay [1] is 14%; in assay [4], 84% (active). Moreover, the inhibition in assay [2] and in assay [3] was -2% in each case. In addition, the result in assay [5], in assay [6], in assay [7] and in assay [8] was inactive.

In the case of `O=C(NC1CC1)c1cnc(N2CCN(Cc3ccc(Cl)cc3)CC2)c(Cl)c1`, the growth inhibition in assay [1] was 91% (active); in assay [4] it was 93% (active). In addition, the inhibition is 39% in assay [2] and 0% in assay [3]. Also, the outcome in assay [5], in assay [6], in assay [7] and in assay [8] was inactive.

As to `CCCOc1ccc(C(=O)Nc2nonc2-c2ccc(OC)c(OC)c2)cc1`, the growth inhibition in assay [1] is 97% (active); in assay [4] it was 99% (active). The inhibition in assay [2] is -9%; in assay [3], 5%. Further, the outcome in assay [5], in assay [6], in assay [7] and in assay [8] was inactive.

By inhibition is commonly meant the drop in the measured response relative to a control, in per cent.
